Measurements: PubChem BioAssay (NCATS)
Inconclusive results are not listed. Activity calls are given as the source filed them. Unless noted, no rule for the calls is given here.

Key:
[1] = qHTS profiling of the MIPE4 collection as inhibitors of Plasmodium falciparum (DD2) proliferation (Rep 2) (AID 743346); settings: P. falciparum Dd2 in erythrocytes, SYBR Green DNA, 72 h; at 28.5 µM unless noted
Method in brief: (§1)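 Erythrocytes infected with P. falciparum (0.3% parasitemia, 2.5% hematocrit) incubated with compounds 72 h at 37 C, 5% CO2. Lysis with saponin/Triton buffer containing SYBR Green I, overnight at room temperature in the dark; DNA fluorescence (485/535 nm) normalised to 0.29 uM artemisinin and DMSO.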

[2] = qHTS profiling of the MIPE4 collection as inhibitors of Plasmodium falciparum (HB3) proliferation (AID 743347);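 also: plate controls were DMSO vehicle wells for no effect and artemisinin wells for full effect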; settings: P. falciparum HB3 in erythrocytes, SYBR Green DNA, 72 h; at 28.5 µM unless noted
Method in brief: as §1

[3] = High-throughput drug toxicity screening in the BPDCN cell line Gen2.2 (AID 1224824); settings: Gen2.2 BPDCN cells; at 45.8 µM (top of the series) unless noted;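 also: cells exposed to compounds for 48 h before reading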
Method in brief: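 Seed 500 exponentially growing Gen2.2 cells/well; add compounds by pin tool; incubate 48 h, 37 °C, 5% CO2; add CellTiter-Glo, 15 min RT; read luminescence. % activity vs DMSO (100%) and bortezomib (0%).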

[4] = High-throughput drug toxicity screening in the BPDCN cell line Cal-1 (AID 1224825); settings: Cal-1 BPDCN cell viability, qHTS; at 45.8 µM (top of the series) unless noted
Method in brief: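 Cal-1 cells, 500 per well in phenol-red-free RPMI with 10% FBS, exposed to compounds for 48 hours at 37C, 5% CO2. Viability read by CellTiter-Glo luminescence; percent activity normalized to DMSO (100%) and 9.2 uM bortezomib final (0%).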

[5] = qHTS assay for measurement of the activity of small molecule inhibitors on Zika virus induced Caspase-3 activity in human iPSC derived neural progenitor cells (hNPCs) (AID 1224857; active = well fitted inhibition curve with a large enough effect; also: % of control where 0% means no effect; nearly all actives have a fitted effect of over 65% in size)
Method in brief: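 In medium with heparin 2 ug/ml and cyclopamine 2 uM, hNPCs (350 cells/well) received compound for one hour and then Zika virus at 2 FFU/cell; caspase activity was measured by Caspase-Glo 3/7 luminescence 6 h post-infection.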

[6] = qHTS assay for measurement of the activity of small molecule inhibitors on Zika virus induced Caspase-3 activity in human astrocytoma cells (AID 1224859; active = well fitted inhibition curve with a large enough effect;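 also: plate controls were ZIKV-infected untreated cells for no effect and uninfected cells for full effect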)
Method in brief: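 A cell-based luminescent caspase-3/7 assay used SNB-19 cells infected with ZIKV (2 FFU/cell) for 6 h following 1 h compound pretreatment.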

[7] = qHTS Screen of the MIPE 4.0 Collection Against Ewings Sarcoma (EW8) (AID 1259255; active = well fitted inhibition curve with a large enough effect; also: nearly all actives have a fitted effect of over 35% in size; also: potency is read from the fitted curve at half-maximal effect;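 as to viability: 100% = DMSO-treated cells and 0% = medium-only wells without cells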)
Method in brief: (§2)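 Log-phase cells in RPMI with 5% FBS attached for 4 h, then received compounds as a titration for 48 h at 37C, 5% CO2. Viability was read by CellTiter-Glo luminescence and normalized to DMSO and no-cell wells.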

[8] = qHTS Screen of the MIPE 4.0 Collection Against Ewings Sarcoma (TC71) (AID 1259253; active = well fitted inhibition curve with a large enough effect; also: nearly all actives have a fitted effect of over 40% in size; also: potency is read from the fitted curve at half-maximal effect)
Method in brief: as §2

[9] = qHTS Screen of the MIPE 4.0 Collection Against Ewings Sarcoma (TC32) (AID 1259256; active = well fitted inhibition curve with a large enough effect; also: nearly all actives have a fitted effect of over 45% in size; also: potency is read from the fitted curve at half-maximal effect)
Method in brief: as §2

SMILES	parasite growth, % of control (lower = inhibition) [1]	growth, % of control [2]	cell viability, % of control (lower = more cytotoxic) [3]	viability (% of control) [4]	Potency [5]	Potency [6]	Potency [7]	Potency [8]	Potency [9]
CC(C)(C)c1cc(C(=O)O)c(NC(=O)Nc2ccc3[nH]ncc3c2)s1	81.5%	69.6%	134%	110%	inactive	inactive	inactive		
COc1ccc(Cc2ccc(NC(N)=O)cc2)cc1-c1cccc(Cl)c1	38.4%	69.6%	234%	91.3%	inactive	inactive		18.7 µM (active)	23.5 µM (active)
COc1cc(N2CCC(N3CCN(C)CC3)CC2)ccc1Nc1ncc(Cl)c(Nc2ccccc2S(=O)(=O)C(C)C)n1	5.51%	7.64%	5.5%	2.84%	inactive	inactive		inactive	
CO[C@@H](C(=O)N1Cc2[nH]nc(NC(=O)c3ccc(N4CCN(C)CC4)cc3)c2C1)c1ccccc1	10.5%	3.96%	134%	6.89%	inactive	inactive	0.0935 µM (active)		0.0662 µM (active)
CN1[C@@H]2CCC[C@@H]1CC(NC(=O)c1nn(C)c3ccccc13)C2 (some centres not stated)			97.5%	105%					
CN1C[C@H]2c3ccccc3Oc3ccc(Cl)cc3[C@@H]2C1			54.1%	73.9%					
CC=CCC=CCCC(=O)[C@H]1O[C@@H]1C(N)=O			7.55%	15.5%	inactive				
CC(C)OC(=O)C(C)(C)Oc1ccc(C(=O)c2ccc(Cl)cc2)cc1			250%	119%					
Cc1ccc(/C=N/NC(=O)c2ccccc2Oc2ccccc2)o1	120%	92%	76%	18.6%	inactive	inactive		20.9 µM (active)	
C=C1C(=O)OC2C=C(C)CCC=C(C)CCC12 (configuration not stated)	108%	559%	10.5%	11.5%	inactive	inactive	23.5 µM (active)		20.9 µM (active)
CC#CCn1c(N2CCC[C@@H](N)C2)nc2c1c(=O)n(Cc1nc(C)c3ccccc3n1)c(=O)n2C	22.9%	88.9%	159%	101%	inactive	inactive		26.4 µM (active)	
COc1cc(O)c2c(c1)C(=O)c1cc(C)cc(O)c1C2=O	84.4% [at 9.64 µM]	47.7% [at 9.64 µM]	154% [at 23.2 µM]	101% [at 23.2 µM]	inactive	inactive		inactive	
O=C(OCC#CCSc1nnc(-c2cccc3ccccc23)o1)c1cc2ccccc2s1	64.2%	44.7%	91.8%	118%	inactive	inactive	inactive		
NC(=O)c1cnc(-c2ccc(C3(N)CCC3)cc2)c(-c2ccccc2)c1	30%	75.7%	80.1%	67%	inactive	inactive		inactive	
CC(C)=CC[C@@H](O)C1=CC(=O)c2c(O)ccc(O)c2C1=O	4.13%	2.71%	5.88%	13.2%	inactive	inactive		2.35 µM (active)	
O=c1ccn([C@@H]2O[C@H](CO)[C@H](O)[C@H]2O)c(=O)[nH]1	99.5%	107%	90%	112%	inactive	inactive	inactive		inactive
CC[C@H]1OC(=O)[C@H](C)C(=O)[C@H](C)[C@@H](O[C@H]2O[C@H](C)C[C@H](N(C)C)[C@@H]2O)[C@](C)(OC)C[C@@H](C)C(=O)[C@H](C)[C@H]2N(CCCCn3cnc(-c4cccnc4)c3)C(=O)O[C@]12C	32.9%	9.46%	122%	93.6%	inactive	inactive	20.9 µM (active)		16.6 µM (active)
O=C(Nc1cc(Cl)cc2c1[nH]c1cnccc12)c1cccnc1	10.7%	3.51%	67.6%	97.7%	inactive	inactive		23.5 µM (active)	26.4 µM (active)
Cn1cc(C=C2C(=O)Nc3cccnc32)c2ccccc21	53%	2.02%	111%	63.5%	inactive	inactive		inactive	inactive
CC1(C)O[C@H]2C[C@@H]3[C@H]4CCC5=CC(=O)C=C[C@]5(C)[C@@]4(F)[C@@H](O)C[C@]3(C)[C@]2(C(=O)CO)O1	65.2%	69%	37.9%	8.18%	inactive	inactive		inactive	
CCOC(=O)C1=C(N)Oc2ccc(Br)cc2C1C(C#N)C(=O)OCC (configuration not stated)	93.2%	107%	3.23%	9.05%	inactive	inactive		23.5 µM (active)	37.2 µM (active)
O=C(NCc1ccncc1)C12C[C@H]3C[C@@H](C1)CC(c1ccc(Cl)cc1)(C3)C2	26%	42.3%	16.2%	11.3%	inactive	inactive		26.4 µM (active)	
O=C(CCCCCCC(=O)Nc1ccccc1)NO			171%	7.8%					

SMILES	parasite growth, % of control (lower = inhibition) [1]	growth, % of control [2]	cell viability, % of control (lower = more cytotoxic) [3]	viability (% of control) [4]	Potency [5]	Potency [6]	Potency [7]	Potency [8]	Potency [9]
NC(=O)[C@@H](CCC(F)(F)F)N(Cc1ccc(-c2ncon2)cc1F)S(=O)(=O)c1ccc(Cl)cc1	54.6%	73.5%	127%	93.2%	inactive	inactive		18.7 µM (active)	
CC(C)C(C)C=CC(C)C1CCC2C3=CC=C4CC(O)CCC4(C)C3CCC21C (configuration not stated)	92.8%	98%	136%	127%	inactive	inactive	inactive		inactive
O=C(NC1CCOCC1)c1ccc(-c2cc(-c3cn[nH]c3-c3ccccn3)ccn2)cc1	40.9%	47.3%	724%	131%	inactive	inactive	inactive		inactive
CCS(=O)(=O)N1CC(CC#N)(n2cc(-c3ncnc4[nH]ccc34)cn2)C1			134%	17.5%					
CCC(=O)O[C@]1(C(=O)CO)CC[C@H]2[C@@H]3CCC4=CC(=O)CC[C@]4(C)[C@@H]3CC[C@@]21C	38.1%	31%	84.6%	81.8%	inactive	inactive	inactive		inactive
NC(=O)c1ccc2nc(-c3ccc(Oc4ccc(Cl)cc4)cc3)[nH]c2c1	61.3%	83.4%	59.5%	38%	inactive	inactive		0.526 µM (active)	
O=c1cc(N2CCOCC2)oc2c(-c3cccc4c3sc3ccccc34)cccc12	25.8%	7.93%	2.51%	3.76%	inactive	inactive		10.5 µM (active)	
Cc1cc(OCCCc2c(C(=O)O)n(Cc3cccnc3)c3c(-c4c(COc5ccc(N6CCN([S+](C)(=O)[O-])CC6)cc5)nn(C)c4C)cccc23)cc(C)c1Cl	16%	5.16%	62.9%	96.7%	inactive	inactive		20.9 µM (active)	
C[C@H]1[C@H](NC(=O)C(=NOC(C)(C)C(=O)O)c2csc(N)n2)C(=O)N1S(=O)(=O)O		102%	120%	121%	inactive	inactive	inactive	inactive	
COc1ccc(-c2oc3c(CC=C(C)C)c(OC4O[C@H](CO)[C@@H](O)[C@H](O)[C@@H]4O)cc(O)c3c(=O)c2OC2O[C@@H](C)[C@H](O)[C@@H](O)[C@@H]2O)cc1 (some centres not stated)	36.2%	11.3%	68.1%	102%	inactive	inactive		26.4 µM (active)	26.4 µM (active)
C[C@]12CC[C@@H]3c4ccc(O)cc4C[C@@H](CCCCCCCCCS(=O)CCCC(F)(F)C(F)(F)F)[C@H]3[C@H]1CC[C@H]2O (some centres not stated)	10.8%	3.95%	105%	108%	inactive	inactive		14.8 µM (active)	
Cc1cnc(C(=O)O)c[n+]1[O-]	108%	66.8%	174%	105%	inactive	inactive	inactive		
CC(C)(Cc1ccc2ccccc2c1)NC[C@@H](O)COc1cccc(Cl)c1C#N	59.5%	92%	123%	12.4%	inactive	inactive		16.6 µM (active)	
COc1cc(N2CCC(N3CCN(C)CC3)CC2)ccc1Nc1ncnc(Nc2ccccc2S(=O)(=O)C(C)C)n1	8.07%	4.08%	2%	6.26%	inactive	inactive	20.9 µM (active)		
COC[C@@H](c1ccc(C(F)(F)F)cc1)N1CCN(C2(C)CCN(C(=O)c3c(C)ncnc3C)CC2)C[C@H]1C	21.5%	28.5%	7.13%	6.85%	inactive	inactive			
N[C@@]1(C(=O)O)CS(=O)(=O)[C@H]2[C@H](C(=O)O)[C@H]21	112%	59.7%	78.4%	76%	inactive	inactive			
COc1ncc(-c2ccc3nccc(-c4ccnnc4)c3c2)cc1NS(=O)(=O)c1ccc(F)cc1F	6.02%	4.97%	3.44%	3.33%	inactive	inactive			
CCNc1cc(NC2CCC(O)CC2)nc(Nc2ccc3c(ccn3Cc3ccccc3)c2)n1 (configuration not stated)	15.2%	9.27%	21.8%	2.13%	inactive	inactive			23.5 µM (active)
CO[C@H]1C[C@@H]2CC[C@@H](C)[C@@](O)(O2)C(=O)C(=O)N2CCCC[C@@H]2C(=O)O[C@H]([C@H](C)C[C@@H]2CC[C@H](OC(=O)C(C)(CO)CO)[C@H](OC)C2)CC(=O)[C@H](C)C=C(C)[C@@H](O)[C@@H](OC)C(=O)[C@H](C)C[C@H](C)C=CC=CC=C1C	9.78%	3.93%	6.71%	3.11%	inactive	inactive			
COc1ccc2cc(-c3nc(-c4ccc(S(C)=O)cc4)[nH]c3-c3ccncc3)ccc2c1 (configuration not stated)	10.6%	3.67%	470%	65.1%	inactive	inactive			20.9 µM (active)
Cc1ccc(F)c(NC(=O)Nc2ccc(-c3cccc4[nH]nc(N)c34)cc2)c1	13.4%	9.71%	5.38%	1.55%	inactive	inactive			
Oc1ccc(C2CCN(c3ccnc4ccccc34)CC2)cc1O	11.6%	3.95%	31%	5.01%	inactive	inactive			
